{"source": "ChEMBL document CHEMBL1961873", "about": "“Compounds: GSK PKIS; Assays: Nanosyn kinase panel” (2012)", "data": [{"target": "Tyrosine-protein kinase Fyn (Homo sapiens) (UniProt P06241)", "sequence (P06241 2-537 limits assumed)": "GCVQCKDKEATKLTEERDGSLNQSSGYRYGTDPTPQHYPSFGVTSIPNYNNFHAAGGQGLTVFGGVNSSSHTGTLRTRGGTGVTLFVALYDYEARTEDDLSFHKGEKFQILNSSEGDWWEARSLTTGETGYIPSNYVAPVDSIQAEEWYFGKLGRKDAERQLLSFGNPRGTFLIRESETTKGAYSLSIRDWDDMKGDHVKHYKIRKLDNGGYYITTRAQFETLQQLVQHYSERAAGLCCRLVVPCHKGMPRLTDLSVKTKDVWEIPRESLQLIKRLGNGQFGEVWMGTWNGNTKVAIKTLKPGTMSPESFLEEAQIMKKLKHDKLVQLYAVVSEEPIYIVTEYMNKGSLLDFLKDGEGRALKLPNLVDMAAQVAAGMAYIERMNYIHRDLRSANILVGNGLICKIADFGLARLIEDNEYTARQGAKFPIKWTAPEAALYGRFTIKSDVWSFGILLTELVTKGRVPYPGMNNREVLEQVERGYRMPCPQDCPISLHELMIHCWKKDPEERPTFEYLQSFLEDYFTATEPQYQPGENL", "settings": "at 1 µM", "units": {"inhibition": "%"}, "values": [{"smiles": "ON=C1CCc2cc(-c3nc(C4CCNCC4)[nH]c3-c3ccncc3)ccc21", "inhibition": 0.87}, {"smiles": "CS(=O)(=O)Nc1cccc(-c2ccc3c(NC(=O)C4CC4)n[nH]c3c2)c1", "inhibition": 3.25}, {"smiles": "NS(=O)(=O)c1ccc(-c2cc3ccncc3cc2OCc2ccccc2)cc1", "inhibition": 3.52}, {"smiles": "[O-][S+]1CCN(Cc2ccc(-c3ccc4ncnc(Nc5ccc(OCc6ccccc6)c(Cl)c5)c4c3)o2)CC1", "inhibition": 4.61}, {"smiles": "N#Cc1c(NC(=O)c2ccccc2F)sc2c1CCCC2", "inhibition": 3.17}, {"smiles": "COc1cc2ncn(-c3cc(OCc4ccccc4S(C)(=O)=O)c(C#N)s3)c2cc1OC", "inhibition": 76.8}, {"smiles": "NC(=O)c1cccc(Nc2nccc(Nc3cccc(F)c3)n2)c1", "inhibition": 43.2}, {"smiles": "CN(C)C(=O)O[C@H]1CN[C@H](C#Cc2cc3ncnc(Nc4ccc(OCc5cccc(F)c5)c(Cl)c4)c3s2)C1", "inhibition": 1.7}, {"smiles": "Cc1ccc(NC(=O)CC2CC2)cc1-c1ccc(C(=O)NCC2CC2)cc1", "inhibition": 5.9}, {"smiles": "CN(C)c1cc2c(Nc3ccc4c(cnn4Cc4ccccc4)c3)ncnc2cn1", "inhibition": 15.3}, {"smiles": "CN(c1ccc(NC(=O)Nc2ccc(OC(F)(F)F)cc2)cc1)c1ccnc(Nc2cccc(S(N)(=O)=O)c2)n1", "inhibition": 53.5}, {"smiles": "CCS(=O)(=O)c1ccc(OC)c(Nc2ncc(-c3cccc(OC)c3)o2)c1", "inhibition": 76.5}, {"smiles": "COc1cc(Nc2nccc(-c3cnn4ncccc34)n2)cc(OC)c1", "inhibition": 40.3}, {"smiles": "O=C1Nc2ccc(-c3cccnc3)cc2C1=Cc1cc(Br)c(O)c(Br)c1", "inhibition": 10.5}, {"smiles": "CN(C)C(=O)O[C@@H]1CN[C@@H](C#Cc2cc3ncnc(Nc4ccc(OCc5cccc(F)c5)c(Cl)c4)c3s2)C1", "inhibition": 3.53}]}]}
